Compound activity from PubChem.
Sampled rows, rich in hits. Any-hit rate of the full collection: about 9.3%.
Sm TGR inh – inhibitors of Schistosoma mansoni thioredoxin glutathione reductase; purified TGR, DTNB reduction, TNB absorbance 405 nm; 360,000 tested, 3% active; Potency, µM (highest dose often 114 µM), without a hit: top-dose activity change, negative = inhibition, hits mostly inhibitors; note: potency is the fitted concentration of half-maximal effect; nearly all actives have a fitted effect of over 60% in size
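First, TGR (20 nM dispensed) and NADPH were mixed with compound. Second, a 15 min room-temperature incubation followed. Third, further NADPH and then DTNB were added to start the reaction. Finally, TNB absorbance was monitored kinetically.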
HCMV inh – blocks human cytomegalovirus replication | HFF cells, HCMV-luciferase reporter, 72 h; hits give low values | AID 1259415 | activity change, negative = inhibition, % at 57.5 µM | 410,000 tested, 4.5% active; in the data active = activity change below about -60%; inconclusive = no clear call, values can overlap the other calls; inactive = above about -39%
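Two compound doses tested in HFFs infected with HCMV-luciferase, MOI 1 PFU/cell, 72 h at 37C. Lysate luminescence read with OneGlo; data normalized against buffer-only and 10uM Salinomycin inhibitor controls.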
VACV mCherry inh – inhibitors of vaccinia virus infection (mCherry reporter signal); Vaccinia virus mCherry reporter infection, fluorescence; Potency, µM (titrated, usually from 36.5 µM), for inactives: at the top dose activity change, negative = inhibition, actives largely listed as inhibitors; 310,000 tested, 0.63% active; AID 720579; calls by dose curve; tested in A549 cells; note: potency is the fitted concentration of half-maximal effect; nearly all actives have a fitted effect of over 35% in size
VACV Venus inh – inhibitors of vaccinia virus (Venus reporter). Vaccinia virus Venus reporter expression, fluorescence. Potency, µM (series often up to 36.5 µM), for inactives: top-dose activity change, negative = inhibition, hits mostly inhibitors. 330,000 tested, 0.46% active; calls by dose curve; tested in A549 cells; note: potency is the fitted concentration of half-maximal effect; nearly all actives have a fitted effect of over 30% in size
FMDV inh – blocks foot and mouth disease virus; Potency, µM (top dose mostly 57.9 µM), for the others: top-dose activity change, negative = inhibition, actives largely listed as inhibitors; FMDV antiviral cell-based qHTS; 410,000 tested, 1.2% active; calls by dose curve; tested in HEK293T cells; note: read-out not given here; potency is the fitted concentration of half-maximal effect; nearly all actives have a fitted effect of over 45% in size
HCV inh – HCV inhibition; 340,000 tested, 3.4% active; Potency, µM (doses to about 41.8 µM), for inactives: top-dose activity change, negative = inhibition, most hits filed as inhibitors; Huh7.5.1 HCVcc-Cre infection, luciferase reporter, 44 h; note: potency is the fitted concentration of half-maximal effect
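Infectious HCVcc-Cre (~0.5 moi) was added to cells just after compound, with cells seeded 4 h earlier at 1,000 per well. Luciferase activity after 44 h culture reported infection; substrate was incubated 15 min at room temperature before reading.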
* hit, by the source's call; ! = not active in a repeat; [ ] = remark or other dose. Unless noted, calls come from the whole dose curve; as a rule, active = well fitted curve in the direction sought with a large enough effect; inconclusive = small, poorly fitted or top-dose-only effect, or another doubt; inactive = no such curve, though single readings can be large; an effect the other way counts as inactive or inconclusive. % is set by controls: 0 for no effect and ±100 for the full control effect.

How did COc1cc(/C=N/N(C)C2=NS(=O)(=O)c3ccccc32)cc(OC)c1OC do in these assays?
Sm TGR inh: -25%; HCMV inh: -17; FMDV inh: -28%; HCV inh: 11%

How did O=C(N/N=C/c1ccc([N+](=O)[O-])cc1)c1ccc(NS(=O)(=O)c2cccs2)cc1 do in these assays?
Sm TGR inh: -3%; HCMV inh: -2; FMDV inh: 3%; HCV inh: -20%

How did CCCNC(=O)COC(=O)/C=C/c1ccco1 do in these assays?
Sm TGR inh: 45µM*; HCMV inh: -3; VACV mCherry inh: -13%; VACV Venus inh: -2%; FMDV inh: -17%; HCV inh: -10%

Results for CC(C)(C)c1ccc(C(=O)Nc2cccc3c(=O)[nH][nH]c(=O)c23)cc1 ?
Sm TGR inh: -13%; HCMV inh: -69*; VACV mCherry inh: -22%; VACV Venus inh: -14%; FMDV inh: 4.5µM*; HCV inh: inconclusive

What do the screens show for `O=C(CN1CCN(CC(=O)c2ccc(Cl)cc2)CC1)c1ccc(Cl)cc1`?
HCMV inh: 48; VACV mCherry inh: -13%; VACV Venus inh: -7%; FMDV inh: 10%; HCV inh: 15%

Results for Cc1ccc(/C=C/C(=O)O)cc1S(=O)(=O)Nc1ccc(C(=O)O)cc1 ?
Sm TGR inh: 35µM*; HCMV inh: 0; VACV mCherry inh: -8%; VACV Venus inh: -1%; FMDV inh: 1%; HCV inh: 7%

How did Cc1ccn2cc(-c3cccc(S(=O)(=O)N4CCCC4)c3)nc2c1 do in these assays?
Sm TGR inh: -9%; HCMV inh: -64*; VACV mCherry inh: inactive; VACV Venus inh: -17%; FMDV inh: -3%; HCV inh: 11µM*

How did O=C(O)c1ccccc1SC1CC(=O)N(c2cccc3ccccc23)C1=O (stereo not drawn) do in these assays?
Sm TGR inh: 1.8µM*; HCMV inh: -33; VACV mCherry inh: inactive; VACV Venus inh: -18%; FMDV inh: -8%; HCV inh: 6%

What do the screens show for `Cc1cc(Cl)ccc1OCC(=O)Nc1ccccc1N1CCOCC1`?
Sm TGR inh: 8%; HCMV inh: inconclusive; VACV mCherry inh: -24%; VACV Venus inh: -27%; FMDV inh: 28µM*; HCV inh: inconclusive

What do the screens show for `Cc1onc(C(=O)N2CCC(Cc3ccccc3)CC2)c1[N+](=O)[O-]`?
Sm TGR inh: -4%; HCMV inh: -91*; FMDV inh: -14%; HCV inh: inconclusive

Results for COc1cc(C2Nc3c(F)cccc3C3C=CCC32)cc(Br)c1OC (stereo not drawn) ?
Sm TGR inh: 20µM*; HCMV inh: -14; VACV mCherry inh: -20%; VACV Venus inh: -5%; FMDV inh: inconclusive; HCV inh: 1%

What do the screens show for `COC(C/C=C\C(=O)[C@H](C)OCc1ccccc1)OC`?
HCMV inh: -3; VACV mCherry inh: -19%; VACV Venus inh: 20%; FMDV inh: inconclusive; HCV inh: 1%[8.37 µM]

What do the screens show for `Cc1cccc(C(=O)N2CCc3cc(CNC(=O)c4ccc(Br)o4)ccc32)c1`?
Sm TGR inh: 3%; HCMV inh: -67*; VACV mCherry inh: -26%; VACV Venus inh: -27%; FMDV inh: 6%

How did COc1ccccc1-c1cn(S(=O)(=O)c2ccc(F)cc2)nc1N do in these assays?
Sm TGR inh: -4%; HCMV inh: inconclusive; VACV Venus inh: inconclusive; FMDV inh: inconclusive; HCV inh: 10µM*

What do the screens show for `Cc1ccc(-c2cn3cccc(C)c3n2)cc1NS(=O)(=O)c1ccccc1`?
Sm TGR inh: 6%; HCMV inh: -85*; VACV mCherry inh: -19%; VACV Venus inh: -12%; FMDV inh: 19%

What do the screens show for `O=C1NC(=O)/C(=C\c2ccc(Br)o2)S1`?
Sm TGR inh: 14µM*; HCMV inh: 30; VACV mCherry inh: inactive; VACV Venus inh: -18%; FMDV inh: 24%; HCV inh: 11%

Results for Cc1ccc(C2c3[nH]c4ccccc4c3CCN2C(=O)CCc2ccccc2)cc1 (stereo not drawn) ?
Sm TGR inh: 0%; HCMV inh: -86*; VACV mCherry inh: -24%; VACV Venus inh: -3%; FMDV inh: -5%

What do the screens show for `O=c1c2ccccc2nc2ccc(NCc3ccco3)nn12`?
Sm TGR inh: inconclusive; HCMV inh: 105; VACV mCherry inh: 6%; VACV Venus inh: 6%; FMDV inh: -6%; HCV inh: -21%

What do the screens show for `CC1CC(C(F)F)n2nc(C(=O)O)cc2N1` (stereo not drawn)?
Sm TGR inh: 7%; HCMV inh: 25; FMDV inh: -2%; HCV inh: 11%

Results for Cc1sc2c(c1C)C(O)=C(C(=O)Nc1ccccc1)S(=O)(=O)N2C ?
Sm TGR inh: 3.5µM*; HCMV inh: 48; VACV mCherry inh: -6%[7.34 µM]; VACV Venus inh: -10%[7.34 µM]; FMDV inh: -32%; HCV inh: 8%

What do the screens show for `Cc1cc(Nc2ccccc2Cl)nc(-c2ccccc2O)n1`?
Sm TGR inh: -23%; HCMV inh: 0; VACV mCherry inh: -15%; VACV Venus inh: -19%; FMDV inh: -25%; HCV inh: inconclusive

How did CCOC(=O)C1CCCN(C(=S)Nc2cccc(Cl)c2)C1 (stereo not drawn) do in these assays?
Sm TGR inh: -13%; HCMV inh: -24; VACV mCherry inh: -19%; VACV Venus inh: -7%; FMDV inh: -6%; HCV inh: -10%

What do the screens show for `O=C(Nc1cccc(C(=O)N2CCN(c3ccccc3)CC2)c1)c1ccco1`?
Sm TGR inh: -11%; HCMV inh: 20; VACV mCherry inh: -13%; VACV Venus inh: -18%; FMDV inh: 2%; HCV inh: 1%

What do the screens show for `O=C(NCc1ccc(F)cc1)C(=O)NCC(c1ccco1)S(=O)(=O)c1cccs1` (stereo not drawn)?
Sm TGR inh: 7.9µM*; HCMV inh: 13; VACV mCherry inh: -18%; VACV Venus inh: -4%; FMDV inh: -20%

How did O=C(NCCN1CCN(c2ccc([N+](=O)[O-])cc2)CC1)NCc1ccccc1 do in these assays?
Sm TGR inh: inconclusive; HCMV inh: -94*; FMDV inh: -21%; HCV inh: -14%

What do the screens show for `COC(=O)c1c(C)[nH]c(C(=O)C(C)OC(=O)C2CC(=O)N(CCc3ccccc3)C2)c1C` (stereo not drawn)?
Sm TGR inh: -6%; HCMV inh: 62; FMDV inh: -19%; HCV inh: -15%

What do the screens show for `CCCCON1C(=O)c2cccc3cccc(c23)C1=O`?
Sm TGR inh: 4%; HCMV inh: 39; FMDV inh: 24%; HCV inh: 7%
